Assay [1] deals with T1, 3-phosphoinositide-dependent protein kinase 1 (Homo sapiens) (UniProt O15530).
T1 sequence (whole entry): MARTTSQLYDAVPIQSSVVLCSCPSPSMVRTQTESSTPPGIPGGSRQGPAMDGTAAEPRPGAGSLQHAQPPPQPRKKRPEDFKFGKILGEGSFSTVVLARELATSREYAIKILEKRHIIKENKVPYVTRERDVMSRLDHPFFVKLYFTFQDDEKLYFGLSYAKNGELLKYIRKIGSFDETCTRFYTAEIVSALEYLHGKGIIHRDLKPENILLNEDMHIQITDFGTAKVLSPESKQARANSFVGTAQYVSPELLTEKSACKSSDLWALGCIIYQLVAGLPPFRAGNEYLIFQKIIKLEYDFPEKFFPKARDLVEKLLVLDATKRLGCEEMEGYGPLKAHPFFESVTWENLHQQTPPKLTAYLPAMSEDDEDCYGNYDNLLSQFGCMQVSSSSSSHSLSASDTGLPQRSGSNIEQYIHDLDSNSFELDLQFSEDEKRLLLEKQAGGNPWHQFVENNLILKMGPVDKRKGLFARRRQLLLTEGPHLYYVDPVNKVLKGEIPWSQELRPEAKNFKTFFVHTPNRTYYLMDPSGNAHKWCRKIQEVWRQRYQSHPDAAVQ
The settings on record: at 0.1 µM.

Assay [2] has as its target cAMP-dependent protein kinase catalytic subunit alpha (Homo sapiens) (UniProt P17612). The settings on record: at 0.1 µM.
For assay [3] the target is unchanged. The settings on record: at 1 µM.
In assay [4] the target is Protein kinase C alpha type (Homo sapiens) (UniProt P17252). The settings on record: at 0.1 µM.
Assay [5] has the same target. The settings on record: at 1 µM.
The target in assay [6] is Protein kinase C beta type (Homo sapiens) (UniProt P05771). The settings on record: at 0.1 µM.
The target is the same in assay [7]. The settings on record: at 1 µM.
For assay [8], the target named is Protein kinase C eta type (Homo sapiens) (UniProt P24723). The settings on record: at 0.1 µM.
Assay [9] has the same target. The settings on record: at 1 µM.
Assay [10] concerns the target Protein kinase C gamma type (Homo sapiens) (UniProt P05129). The settings on record: at 0.1 µM.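 Note: values are mean percent inhibition of PKC gamma.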

Sequence of Protein kinase C eta type (Homo sapiens) (P24723 whole entry): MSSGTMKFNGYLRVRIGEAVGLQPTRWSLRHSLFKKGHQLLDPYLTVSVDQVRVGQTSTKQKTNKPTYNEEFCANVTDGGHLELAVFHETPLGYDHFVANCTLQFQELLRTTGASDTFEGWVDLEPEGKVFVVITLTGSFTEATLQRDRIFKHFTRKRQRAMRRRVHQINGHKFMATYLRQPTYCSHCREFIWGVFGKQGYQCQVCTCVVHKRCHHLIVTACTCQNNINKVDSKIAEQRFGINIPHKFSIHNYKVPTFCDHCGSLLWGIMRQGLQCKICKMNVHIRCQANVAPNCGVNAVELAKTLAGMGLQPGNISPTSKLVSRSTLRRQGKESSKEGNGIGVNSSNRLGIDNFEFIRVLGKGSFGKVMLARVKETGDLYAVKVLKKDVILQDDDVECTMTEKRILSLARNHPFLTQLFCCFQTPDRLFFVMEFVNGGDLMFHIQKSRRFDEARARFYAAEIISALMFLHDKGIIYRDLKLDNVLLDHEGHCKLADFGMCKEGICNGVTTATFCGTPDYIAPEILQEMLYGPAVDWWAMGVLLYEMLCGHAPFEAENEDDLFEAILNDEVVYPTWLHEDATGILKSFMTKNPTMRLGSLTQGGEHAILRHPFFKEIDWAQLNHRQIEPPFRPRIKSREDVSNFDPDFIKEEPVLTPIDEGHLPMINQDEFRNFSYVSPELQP
Sequence of Protein kinase C beta type (Homo sapiens) (P05771 2-671 limits assumed): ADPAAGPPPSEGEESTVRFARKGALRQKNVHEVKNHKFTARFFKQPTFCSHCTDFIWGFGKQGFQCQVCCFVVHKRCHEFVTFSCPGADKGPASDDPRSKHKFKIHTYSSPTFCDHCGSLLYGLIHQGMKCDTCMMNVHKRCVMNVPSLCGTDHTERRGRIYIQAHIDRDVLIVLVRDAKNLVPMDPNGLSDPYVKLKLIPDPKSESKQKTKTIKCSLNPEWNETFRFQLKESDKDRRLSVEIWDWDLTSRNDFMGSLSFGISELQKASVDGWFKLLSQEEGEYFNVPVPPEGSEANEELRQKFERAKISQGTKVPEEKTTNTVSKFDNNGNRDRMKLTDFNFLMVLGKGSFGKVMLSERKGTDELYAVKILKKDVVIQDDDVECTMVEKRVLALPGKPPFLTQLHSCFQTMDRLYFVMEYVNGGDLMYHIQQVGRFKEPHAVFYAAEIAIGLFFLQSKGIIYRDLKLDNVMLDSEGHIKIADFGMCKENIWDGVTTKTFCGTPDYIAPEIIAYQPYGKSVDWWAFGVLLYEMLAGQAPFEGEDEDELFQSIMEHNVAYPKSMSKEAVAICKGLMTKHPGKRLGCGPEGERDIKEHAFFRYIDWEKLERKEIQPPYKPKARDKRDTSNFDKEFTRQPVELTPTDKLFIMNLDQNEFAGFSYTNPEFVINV

Turning to `CN1CCN(CCCNc2nc3ccc(Oc4ccc(NC(=O)Nc5cc(C(F)(F)F)ccc5F)cc4)cc3[nH]2)CC1`, the inhibition in assay [1] is 2.91%; in assay [2], -1.46%; in [3] it was -0.98%; in [4], -2.39%; in assay [5] it was -1.52%; in assay [6], 2.13%. In addition, the inhibition in [7] came out at 1.42%; in [8] it was 1.27%; in assay [9] it was 1.68%; in assay [10] it was 1.25%.

As for `O=C(Nc1n[nH]c2cc(-c3cc(F)ccc3F)ccc12)C1CC1`, the inhibition in assay [1] is 2.95%; in assay [2], 2.32%; in assay [3], 0.93%; in assay [4] it was 0.67%; in [5], 1.99%; in [6] it was 0.43%. Moreover, the inhibition in assay [7] is 2.04%; in assay [8] it was 2.87%; in [9], 3.93%; in assay [10], 2.77%.

Consider `C[C@@H](Oc1cc(-n2cnc3ccc(OC4CCN(C)CC4)cc32)sc1C(N)=O)c1ccccc1Cl`, for which the inhibition in assay [1] is 0.63%; in [2] it was -1.89%; in assay [3] it was -4.19%; in [4], -3.4%; in assay [5], 0.64%; in assay [6] it was 0.95%. The inhibition in assay [7] worked out at 3.55%; in [8], 2.46%; in assay [9] it was 4.62%; in [10], 0.71%.

`COc1cc(Nc2ncc3c(C)nc(-c4cccc(Oc5ccccc5)c4)n3n2)cc(OC)c1OC`: the inhibition in assay [1] is 3.74%; in assay [2], 0.88%; in assay [3], -0.04%; in [4], 0.01%; in [5] it was 0.77%; in assay [6], -0.46%. In addition, the inhibition in assay [7] is -0.16%; in assay [8], 4.9%; in [9] it was -1.37%; in assay [10], 0.97%.

As to `Cc1nnc(-c2ccc(C)c(-c3ccc(C(=O)NCc4ccc(Cl)cc4)cc3)c2)o1`, the inhibition in [1] was 1.14%; in assay [2] it was -1.01%; in [3] it was 0.62%; in assay [4], -3.05%; in [5], -1.62%; in assay [6], 0.85%. Besides, the inhibition in assay [7] worked out at 0.84%; in [8], 6.52%; in assay [9], 7.5%; in assay [10], 2.61%.

As for `NC(=O)Cc1ccccc1Oc1nccc(-c2c(-c3ccc(F)cc3)ncn2C2CCNCC2)n1`, the inhibition was 1.03% in assay [1]; 1.37% in [2]; 0.93% in assay [3]; 0.35% in assay [4]; 1.51% in [5]; -0.44% in assay [6]. For the same molecule, the inhibition in assay [7] was found to be 3.18%; in assay [8] it was 3.28%; in assay [9] it was 0.22%; in [10], 4.12%.

On to `COc1ccc2ncn(-c3cc(O[C@H](C)c4ccccc4Cl)c(C(N)=O)s3)c2c1`, for which the inhibition in [1] was 0.22%; in assay [2] it was -1.47%; in [3], -1%; in [4] it was -2.81%; in [5], -1.38%; in [6], 1.09%. In addition, the inhibition came out at 2.58% in assay [7], 5.09% in [8], 3.95% in assay [9] and 0.98% in assay [10].

In the case of `CN(C)CCCNc1nccc(-c2c(-c3ccc(F)cc3)nn3cc(C(F)(F)F)ccc23)n1`, the inhibition in assay [1] was 2.53%; in assay [2], -2.76%; in [3], -2.98%; in assay [4], -2.9%; in assay [5], -2.14%; in assay [6], 2.22%. Also, the inhibition in [7] was determined as 0.97%; in assay [8] it was 6.55%; in assay [9], 0.14%; in [10] it was 1.19%.

Regarding `c1ccc(-c2n[nH]cc2-c2ccnc(-c3ccc(OCCN4CCOCC4)cc3)c2)nc1`, the inhibition in assay [1] was 1.56%; in assay [2], 7.85%; in assay [3], 3.77%; in assay [4], 2.22%; in [5], 1.97%; in [6] it was 5.36%. Also, the inhibition in assay [7] is 3.85%; in assay [8] it was -2.82%; in assay [9], -2.18%; in assay [10] it was 3.17%.

For `CN(c1ccc(NC(=O)Nc2c(Cl)cccc2Cl)cc1)c1ccnc(Nc2cccc(CS(C)(=O)=O)c2)n1`, the inhibition in [1] is 9.04%; in assay [2] it was 2.36%; in [3], 3.01%; in [4], 1.14%; in assay [5], 2.02%; in [6], 0.67%. Further, the inhibition in [7] was determined as 1.35%; in assay [8], 1.33%; in [9] it was 3.8%; in assay [10], 3.61%.

`CCS(=O)(=O)c1ccc(OC)c(Nc2ncc(-c3ccccc3Cl)o2)c1`: the inhibition is 4.14% in assay [1]; 1.17% in assay [2]; 1.75% in assay [3]; 0.48% in assay [4]; 1.87% in [5]; 0.67% in assay [6]. Further, the inhibition in [7] was 0.07%; in [8], 0.14%; in [9], 0.6%; in [10], -2.72%.

On to `CN(C)c1ccc2c(c1)/C(=C/Nc1ccc(S(N)(=O)=O)cc1)C(=O)N2`, for which the inhibition in assay [1] turned out to be 11.6%; in assay [2] it was 1.77%; in assay [3] it was 1.6%; in assay [4], 0.48%; in [5], 1.56%; in assay [6] it was 0.94%. In addition, the inhibition in assay [7] is 0.89%; in assay [8], 2.02%; in assay [9] it was 2.17%; in [10] it was 0.64%.

Regarding `O=C(Nc1n[nH]c2nc(-c3ccc(O)cc3)c(Br)cc12)C1CC1`, the inhibition stood at 5.57% in [1]; 2.91% in assay [2]; 5.49% in assay [3]; 5.38% in [4]; 36.9% in [5]; 6.11% in assay [6]. The inhibition in [7] came out at 36.5%; in assay [8] it was 6.81%; in [9], 12.9%; in assay [10], 12.7%.

With `Cc1ccc(C(=O)NC2CCC2)cc1-c1ccc(C(=O)NCC2CC2)cc1`, the inhibition in [1] is 1.97%; in assay [2], 1.15%; in assay [3] it was 1.14%; in assay [4] it was 0.19%; in assay [5], -0.23%; in [6] it was 0.31%. Besides, the inhibition in assay [7] came out at 1.48%; in assay [8], 7.1%; in assay [9] it was 2.68%; in assay [10] it was 0.43%.

With `NC(=O)c1cc(-c2ccc(F)cc2)cc(-c2ccncc2)c1N`, the inhibition in assay [1] is 1.54%; in assay [2] it was 1.46%; in [3], 3.06%; in [4], 0.16%; in [5], 1.21%; in assay [6], -1.29%. For the same molecule, the inhibition is 3.15% in [7], 3.71% in assay [8], 8.19% in [9] and 0.15% in [10].

On to `CCS(=O)(=O)c1ccc(OC)c(Nc2ncc(-c3cccc(-c4ccccc4F)c3)o2)c1`, for which the inhibition worked out at 9.34% in assay [1]; 0.57% in assay [2]; 1.3% in assay [3]; 1.13% in assay [4]; 1.66% in [5]; 0.49% in assay [6]. Further, the inhibition in assay [7] is 0.3%; in assay [8] it was -1.89%; in assay [9], -1.48%; in assay [10], 0.64%.

Take `Fc1ccc(-c2ncn(C3CCNCC3)c2-c2ccnc(Oc3ccc(Oc4ccccc4)cc3)n2)cc1`: the inhibition in assay [1] turned out to be 0.03%; in [2], 4.74%; in assay [3], 24.9%; in [4], 1.36%; in assay [5], 4.49%; in assay [6] it was 1.48%. The inhibition in assay [7] is 11.2%; in assay [8], 1.53%; in assay [9] it was 5.81%; in assay [10], 2.37%.

Broadly, the inhibition is the relative decrease from the control value, in per cent.

For the origin of these results see ChEMBL document CHEMBL1961873, “Compounds: GSK PKIS; Assays: Nanosyn kinase panel” (2012).
